Sampled rows, rich in hits. Any-hit rate of the full collection: about 4.1%.
p-CIP stab down – p/CIP-EGFP fusion destabilizers, primary screen, fluorescence, F442A cells. actives 0.01% (n = 290,000). AID 1984, 2009. 16 h. decrease of EGFP signal, % at 10 µM;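 active means EGFP signal decrease of at least 30% at 10 µM or well 3 SD below plate mean, unless failing retest; inactive means the rest, including hits failing retest or dose response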
Target sequence (Q05BA5 1-1403): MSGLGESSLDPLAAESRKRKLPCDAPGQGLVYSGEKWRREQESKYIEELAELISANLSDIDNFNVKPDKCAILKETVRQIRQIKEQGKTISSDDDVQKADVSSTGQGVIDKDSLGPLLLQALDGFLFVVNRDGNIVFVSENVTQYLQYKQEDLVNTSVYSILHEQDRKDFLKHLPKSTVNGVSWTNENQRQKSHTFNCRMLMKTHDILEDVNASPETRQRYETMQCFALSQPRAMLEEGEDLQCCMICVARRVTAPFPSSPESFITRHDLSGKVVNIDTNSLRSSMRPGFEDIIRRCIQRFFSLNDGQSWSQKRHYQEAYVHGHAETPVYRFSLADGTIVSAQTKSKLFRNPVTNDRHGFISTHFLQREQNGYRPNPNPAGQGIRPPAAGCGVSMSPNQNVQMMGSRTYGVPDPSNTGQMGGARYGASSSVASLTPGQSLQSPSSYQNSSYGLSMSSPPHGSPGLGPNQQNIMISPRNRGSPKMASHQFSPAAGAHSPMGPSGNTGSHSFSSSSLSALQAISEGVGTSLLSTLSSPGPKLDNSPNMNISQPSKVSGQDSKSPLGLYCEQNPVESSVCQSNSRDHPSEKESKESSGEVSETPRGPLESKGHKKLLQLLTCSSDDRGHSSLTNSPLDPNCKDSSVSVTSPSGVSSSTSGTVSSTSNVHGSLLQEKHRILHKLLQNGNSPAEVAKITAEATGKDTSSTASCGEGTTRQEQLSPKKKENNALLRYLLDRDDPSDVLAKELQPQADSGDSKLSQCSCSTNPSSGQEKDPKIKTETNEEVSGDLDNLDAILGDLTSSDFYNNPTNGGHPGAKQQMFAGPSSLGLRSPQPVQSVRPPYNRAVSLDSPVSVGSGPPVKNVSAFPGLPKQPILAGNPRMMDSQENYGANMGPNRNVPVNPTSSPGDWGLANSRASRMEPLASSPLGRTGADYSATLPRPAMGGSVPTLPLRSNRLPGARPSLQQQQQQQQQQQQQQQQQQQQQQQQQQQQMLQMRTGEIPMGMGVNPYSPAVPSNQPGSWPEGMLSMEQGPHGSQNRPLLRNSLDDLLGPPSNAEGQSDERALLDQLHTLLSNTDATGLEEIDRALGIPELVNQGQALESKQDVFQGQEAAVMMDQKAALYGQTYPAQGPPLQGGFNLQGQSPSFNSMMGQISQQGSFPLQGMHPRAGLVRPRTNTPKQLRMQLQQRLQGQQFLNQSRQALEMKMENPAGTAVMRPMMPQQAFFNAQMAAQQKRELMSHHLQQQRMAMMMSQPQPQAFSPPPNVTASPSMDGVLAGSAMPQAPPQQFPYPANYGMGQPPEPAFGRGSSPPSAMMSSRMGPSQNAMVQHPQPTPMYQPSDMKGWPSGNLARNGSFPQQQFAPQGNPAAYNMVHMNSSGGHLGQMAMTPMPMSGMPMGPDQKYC
beta cell repl – inducers of MIN6 beta-cell proliferation, primary screen, ATP luminescence, uHTS. actives 0.29% (n = 330,000). MIN6 cells proliferation, ATPlite luminescence, 48 h; cells starved in 0.2% serum; 100% = growth in 10% serum. proliferation, % at 10 µM. AID 2380, 2010;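 active means compounds whose signal lies at least 3.5 SD above the mean of all wells on their plate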
MPTP block – mitochondrial permeability transition pore inhibitors, primary screen, biochemical, isolated mouse mitochondria, absorbance; Ca2+ swelling absorbance, 30 min; inhibition, % at 10 µM; actives 1.4% (n = 360,000); AID 602449, 2012;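 active means inhibition of 50% or more, scaled per plate between neutral and stimulator controls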
NR3A LBD binder – binders of NR3A ligand-binding domain, primary screen, biophysical, differential scanning fluorimetry, uHTS | Glutamate receptor ionotropic, NMDA 3A (GRIN3A) ligand-binding domain | NR3A LBD differential scanning fluorimetry, Tm shift; 0% = protein alone, 100% = glycine-bound protein | Tm shift relative to glycine control, % at 25 µM | actives 2.5% (n = 340,000);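 active means melting temperature shift of at least 10% of the positive control shift, at one fixed dose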
FAS-TE inh – FAS thioesterase domain inhibitors, primary screen, biochemical, fluorescence intensity, uHTS. Fatty acid synthase (Homo sapiens), P49327. recombinant FAS-TE, OMFH fluorogenic substrate, fluorescence endpoint. inhibition, % at 15 µM. actives 0.67% (n = 360,000). AID 602261, 2012;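 active means compounds whose normalised, plate-corrected inhibition of enzyme fluorescence in the single-dose primary screen is 50% or more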
Hits are given with their value; – = inactive; · = no result given.

SMILES	p-CIP stab down	beta cell repl	MPTP block	NR3A LBD binder	FAS-TE inh
O=[N+]([O-])c1ccc(N/N=C/c2cccc(O)c2O)c(S(=O)(=O)N2CCOCC2)c1	–	–	–	30	–
COc1ccc(Oc2nc(C(F)(F)F)nc3ccccc23)cc1	–	–	–	22.8	–
COC(=O)[C@]12CCCCC=C1N(Cc1cccc3ccccc13)C(=O)[C@H](CC(=O)N1CCCC1)C2	·	·	–	·	–
c1ccc(N/N=C(\Cc2ncc[nH]2)c2ccccc2)cc1	–	–	–	–	–
O=C(N/N=C1/CC2C=CCC12)c1cccs1 (stereo not given)	–	–	–	–	–
COc1cccc(NC(=S)NC(=O)Cc2ccccc2)c1	·	–	–	–	–
Cc1nn(-c2cc(C(F)(F)F)ccc2Cl)c2nc(C(F)(F)F)[nH]c(=O)c12	–	–	–	–	–
O=C(Nc1ccc(Br)c2ccccc12)c1ccc2ccccc2c1O	–	·	–	19	–
CN(C(=O)COC(=O)/C=C/c1ccc(S(=O)(=O)N2CCc3ccccc32)cc1)C1CCS(=O)(=O)C1 (stereo not given)	–	–	–	–	–
O=C(COc1ccc2ccccc2c1Br)NC(=S)Nc1cccc(CO)c1	–	–	–	34.2	–
CCOC(=O)c1c(NC(C)=O)sc2c(OC)cccc12	–	–	–	–	–
CCOc1cc(C(=S)N2CCOCC2)ccc1OC(=O)c1ccccc1	–	–	–	–	–
O=C(CC(=O)c1ccccc1O)c1cccc(F)c1	–	–	–	23	–
Cc1ccc2c(c1)C(=O)CC(c1ccccc1)S2 (stereo not given)	·	·	–	13	–
O=c1c(O)c(-c2ccc(O)cc2)oc2cc(O)cc(O)c12	·	–	–	13	–
O=C(Nc1ccccc1)OCCOc1ccccc1	–	–	–	–	–
COc1ccc(OC)c(NC(=O)CSc2nnc(C3CCCCC3)n2N)c1	·	–	–	14	–
Cc1ccccc1C(=O)Nc1ccc(-c2nnc(SC(C)C(=O)O)n2C)cc1 (stereo not given)	–	–	–	–	–
Cc1ccc2sc(N(CCCN(C)C)C(=O)c3ccc(S(=O)(=O)N(C)C)cc3)nc2c1C	–	–	–	–	–
CCC(C)C(NC(=O)C1CCC(C)CC1)C(=O)NCCc1ccc(S(N)(=O)=O)cc1 (stereo not given)	–	–	–	–	–
O=C(Nc1nnc([C@@H]2C[C@H](O)[C@@H](CO)O2)s1)NC(c1ccccc1)c1ccccc1	·	·	–	·	–
O=C(Nc1ccnn1C1CCN(C(=O)c2cccnc2)CC1)c1cccc(F)c1	·	·	–	·	–
CC(=O)c1ccc(NC(=O)CCCN2C(=O)/C(=C/C(C)=C/c3ccccc3)SC2=S)cc1	–	–	–	–	–
O=C(/C=C/c1ccc([N+](=O)[O-])cc1)NCc1ccccn1	–	–	–	–	–
CN(c1ccccc1)S(=O)(=O)c1cccc(C(=O)OCC(=O)NCc2ccc3c(c2)OCO3)c1	–	–	–	13	–
SMILES	p-CIP stab down	beta cell repl	MPTP block	NR3A LBD binder	FAS-TE inh
COc1cc(O)c(CC=C(C)C)c(O)c1C(=O)CCc1ccc(O)cc1	–	–	–	19	–
CC(=O)Nc1ccc(Nc2nc3ccccc3nc2NS(=O)(=O)c2ccccc2)cc1	–	–	–	–	–
CCc1sc(C(=O)N2CCN(c3ccc(F)cc3)CC2)cc1C	–	–	–	–	–
CC(/C=C1\SC(=S)N(NC(=O)c2cccc(O)c2)C1=O)=C\c1ccccc1	–	–	–	22	–
CN(c1ccc(OCc2nnc(-c3ccccc3)o2)cc1)S(=O)(=O)c1ccccc1	–	–	–	20	–
C=CCC(CC(O)COCCC)C(=O)NNC(=S)Nc1ccccc1 (stereo not given)	–	–	–	10	–
O=C(NC1CCCCC1)C(c1ccnc2ccccc12)n1c(=O)c(-c2ccco2)nc2ccccc21 (stereo not given)	·	·	–	·	·
CCN(C(=O)COC(=O)c1c(-c2ccccc2)noc1C)c1c(N)n(Cc2ccccc2)c(=O)[nH]c1=O	–	–	–	15	–
CC1(C)Cc2cccc(OC(=O)NC3CCCCC3)c2O1	·	·	–	·	–
Cc1ccc(N=Nc2ccc(O)cc2)c(Br)c1	–	–	–	13.2	–
O=C(NCC(c1cccnc1)N1CCN(c2ccccc2F)CC1)OCc1ccccc1 (stereo not given)	–	–	–	12	–
CC(=O)Nc1ccc(NC(=O)Nc2cccc(Cl)c2)cc1	–	–	–	34	–

Assay outcomes from PubChem.
